Here are results for 22 compounds from PubChem BioAssay (Tox21).

The structures appear in SMILES notation. Results filed as inconclusive are left out. A number with no mark means an inactive call. Activity calls are given as the source filed them. Calls follow the shape of the dose curve; as a rule, active = well fitted cell-killing curve with a large enough effect in the repeat runs; inconclusive = weak or mixed curves, or effect the other way; inactive = flat fitted curve, though single readings scatter.
% is scaled to controls: 0 for no effect and ±100 for the full control effect; potency is read from the fitted curve at half-maximal effect.

The test can be described thus: cAMP Responsive Elements (CRE) small molecule antagonists, cell-based qHTS assay: qHTS cell viability counter screen (AID 2060913). Also: nearly all actives have a fitted effect of over 40% in size. The note with it: CRE-bla HEK293T viability, CellTiter-Glo luminescence, 5 h; series mostly up to 92.4 µM; viability change, negative = cytotoxic: at the top concentration. An outline of the steps:
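Cytotoxicity read in the same wells as the CRE-bla HEK293T antagonist assay: after 3 h compound with 0.25 uM NKH477 final and 2 h beta-lactamase substrate, CellTiter-Glo luminescence measured.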
On the technique in general: In qHTS, concentration-response curves come from the screen itself.
Consider `Cc1cc(C2(c3cc(C)c(O)cc3C)OS(=O)(=O)c3ccccc32)c(C)cc1O`, for which the Potency entry was “inactive”.

For `CC(C)OC(=O)CCCCC(=O)OC(C)C`, the “viability change, negative = cytotoxic” value was 10.4%.

As for `CCO[Si](CCCSSSSCCC[Si](OCC)(OCC)OCC)(OCC)OCC`, the “viability change, negative = cytotoxic” value was 6.76%.

On to `Nc1ccc2c(O)cc(S(=O)(=O)O)cc2c1`, for which the Potency result was “inactive”.

In the case of `CCCCCCCCN1CCCC1=O`, the “viability change, negative = cytotoxic” value was 1.2%.

Turning to `CC(C)C1CCC(C(=O)N[C@H](Cc2ccccc2)C(=O)O)CC1` (some centres not stated), the “viability change, negative = cytotoxic” value is -3.76% [at 42.5 µM].

Consider `Nc1ccc(C(=O)O)c(O)c1`, for which the “viability change, negative = cytotoxic” value is -1.64% [at 42.5 µM].

Regarding `CCN(CC)CC(=O)Oc1ccc(NC(C)=O)cc1`, the “viability change, negative = cytotoxic” value was -2.28% [at 42.5 µM].

On to `CC(=O)/C=C/C=C1/C2CCC(C2)C1(C)C` (configuration not stated), for which the “viability change, negative = cytotoxic” value was -1.71% [at 42.5 µM].

For `CC(C)OC(=O)c1ccccc1`, the “viability change, negative = cytotoxic” value is -7.8%.

Turning to `OCCN(CCO)c1cccc(Cl)c1`, the “viability change, negative = cytotoxic” value is -1.89%.

Take `O=C(O)c1c(Cl)cccc1Cl`: the “viability change, negative = cytotoxic” value is 3.03%.

Turning to `CC(=O)c1c(C)cc(C(C)(C)C)cc1C`, the “viability change, negative = cytotoxic” value was -6.55%.

Consider `CCCCC/C(=C\c1ccccc1)CO`, for which the “viability change, negative = cytotoxic” value was -16%.

Take `O=C1NCCN1CCN1CCC(c2cn(-c3ccc(F)cc3)c3ccc(Cl)cc23)CC1`: the Potency was 10.6 µM (active).

As for `C[C@]12CCC(=O)C=C1CC[C@@H]1[C@@H]2[C@@H](O)C[C@@]2(C)[C@H]1CC[C@]2(O)C(=O)COC(=O)CCC(=O)O`, the “viability change, negative = cytotoxic” value was -0.78% [at 42.5 µM].

For `COc1ccccc1N=Nc1c(S(=O)(=O)O)cc2cc(S(=O)(=O)O)cc(NC(C)=O)c2c1O`, the “viability change, negative = cytotoxic” value is -6.25%.

For `CN=C(NC#N)NCCSCc1csc(N=C(N)N)n1`, the “viability change, negative = cytotoxic” value was 0.438% [at 42.5 µM].

For the compound `O=c1n(CCCN2CCN(c3cccc(Cl)c3)CC2)nc2ccccn12`, the Potency entry is “inactive”.

On to `CC(=O)CC(=O)c1ccccc1`, for which the “viability change, negative = cytotoxic” value is 3.78%.

For the compound `Cc1ccccc1CCO`, the “viability change, negative = cytotoxic” value was 0.386%.

Turning to `CCCCCCCCCCCCCCCCOS(=O)(=O)O`, the “viability change, negative = cytotoxic” value is -15.4% [at 42.5 µM].
